In PubChem BioAssay (EPA / NIEHS):
Calls of active or inactive are those of the source. Rule for the calls: active = hit-call score of the fitted dose curve at least 0.9, where 1 is the maximum; inactive = score below 0.9.

Assay: ATG_Sox_CIS: Attagene CIS-FACTORIAL HepG2 Assay for human SRY-box transcription factor (SOX) (AID 2282960)
Settings: HepG2 Attagene cis-factorial SOX reporter, mRNA; actives raise or lower the signal
Method in brief: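 HepG2, cis reporter units, 24 h exposure. Reporter mRNA: RT-PCR → FAM labelling → HpaI → CE fluorescence. Bidirectional fit vs DMSO.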

Compound	outcome	AC50
O=[N+]([O-])c1ccc(Nc2ccc(Nc3ccccc3)c(S(=O)(=O)O)c2)c([N+](=O)[O-])c1	inactive	–
CC(C)(C)c1n[nH]c(=S)n(N)c1=O	inactive	–
CC(C)[C@H]1CC[C@@H](C)CC1=O	inactive	–
COc1ccc(OC)c(OC)c1	inactive	–
CCCCCC(=O)OCCc1ccccc1	inactive	–
NC(N)=NC(=O)c1nc(Cl)c(N)nc1N	inactive	–
O=C(O)Cc1cccc2ccccc12	inactive	–
OC1OC[C@@H](O)[C@H](O)[C@H]1O (stereo partly specified)	inactive	–
CC(=O)OCc1ccc2c(c1)OCO2	inactive	–
CCCC(=O)OCCC(C)CCC=C(C)C (stereo unspecified)	inactive	–
CCCCCCCCC=O	inactive	–
CCC(O)CO (stereo unspecified)	inactive	–
O=C1NC(=O)c2ccccc21	inactive	–
CC1(C)[C@H](C(=O)OCc2cccc(Oc3ccccc3)c2)[C@@H]1C=C(Cl)Cl	inactive	–
CC1(C)OC[C@@H]2O[C@@]3(C(=O)O)OC(C)(C)O[C@H]3[C@@H]2O1	inactive	–
CCCCc1ccc(N)cc1	inactive	–
S=C(S)NCCNC(=S)S	inactive	–
OCC(CO)(CO)COCC(CO)(CO)CO	inactive	–
O=C(O)c1snc(Cl)c1Cl	–	173 µM (active)
Cc1ccc(C(C)C)cc1O	inactive	–
Nc1ccc(S(=O)(=O)O)c(N)c1	inactive	–
CC(C)(CO)[N+](=O)[O-]	inactive	–
O=C[C@@H](O)[C@H](O)[C@H](O)CO	inactive	–
CCC(=O)OCc1ccccc1	inactive	–
CO[Si](CCCn1c(=O)n(CCC[Si](OC)(OC)OC)c(=O)n(CCC[Si](OC)(OC)OC)c1=O)(OC)OC	inactive	–
CCCC[n+]1ccccc1	inactive	–
